# Measured values taken from the supplement of paper PMC10849652.
# About 7,900 targets were measured; listed, in parts, are those with a hit and a random draw of the rest. About 0.6% of all pairs of compound and target were hits. Unmarked numbers belong to inactive results.
# How the values were obtained:
# Assay in all cases: log2 fold change, soluble protein after heating vs DMSO (PISA); higher = thermal stabilisation; K562 cells, 10 uM, 30 min; active = over 0.2 and 3.5 SD of the protein, either way, in both replicates (recomputed)
# [1] = compound: CS(=O)(=O)c1ccc(-c2cnc(N)c(C(=O)Nc3ccccc3)n2)cc1
# Outline: (§1)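 Quantification of soluble protein used TMTpro 16plex LC-MS/MS, with channel sums equalised. Samples were the supernatant after 21,000xg for 90 min of pooled aliquots from K562 cells (2×10^6 cells/mL) treated with 10 μM compound for 30 min, heated for 3 min over 48°C-58°C, and extracted in PBS with 0.5% NP-40 at 4°C. Values, from duplicates, describe thermal stability against control samples on a log2 fold-change scale.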
# crizotinib = compound: C[C@@H](Oc1cc(-c2cnn(C3CCNCC3)c2)cnc1N)c1c(Cl)ccc(F)c1Cl [crizotinib]
# Outline: as §1
# [2] = compound: C[C@@H]1COCCN1C2=NC(=NC(=C2)C3(CC3)S(=O)(=O)C)C4=C5C=CNC5=CC=C4
# Outline: as §1
# [3] = compound: C[C@H](C1=CC=C(C=C1)C(=O)NC2=C3C=CNC3=NC=C2)N
# Outline: as §1
# duvelisib = compound: C[C@H](Nc1ncnc2nc[nH]c12)c1cc2cccc(Cl)c2c(=O)n1-c1ccccc1 [duvelisib]
# Outline: as §1
# gandotinib = compound: Cc1cc(Nc2cc(CN3CCOCC3)c3nc(C)c(Cc4ccc(Cl)cc4F)n3n2)n[nH]1 [gandotinib]
# Outline: as §1
# tozasertib = compound: Cc1cc(Nc2cc(N3CCN(C)CC3)nc(Sc3ccc(NC(=O)C4CC4)cc3)n2)n[nH]1 [tozasertib]
# Outline: as §1
# [4] = compound: Cc1cc(SCc2sc(-c3ccc(C(F)(F)F)cc3)nc2C)ccc1OCC(=O)O
# Outline: as §1
# doramapimod = compound: Cc1ccc(-n2nc(C(C)(C)C)cc2NC(=O)Nc2ccc(OCCN3CCOCC3)c3ccccc23)cc1 [doramapimod]
# Outline: as §1
# ispinesib = compound: Cc1ccc(C(=O)N(CCCN)[C@@H](c2nc3cc(Cl)ccc3c(=O)n2Cc2ccccc2)C(C)C)cc1 [ispinesib]
# Outline: as §1
# Sequence of UniProt Q8WXF1 (Q8WXF1 whole entry, looked up): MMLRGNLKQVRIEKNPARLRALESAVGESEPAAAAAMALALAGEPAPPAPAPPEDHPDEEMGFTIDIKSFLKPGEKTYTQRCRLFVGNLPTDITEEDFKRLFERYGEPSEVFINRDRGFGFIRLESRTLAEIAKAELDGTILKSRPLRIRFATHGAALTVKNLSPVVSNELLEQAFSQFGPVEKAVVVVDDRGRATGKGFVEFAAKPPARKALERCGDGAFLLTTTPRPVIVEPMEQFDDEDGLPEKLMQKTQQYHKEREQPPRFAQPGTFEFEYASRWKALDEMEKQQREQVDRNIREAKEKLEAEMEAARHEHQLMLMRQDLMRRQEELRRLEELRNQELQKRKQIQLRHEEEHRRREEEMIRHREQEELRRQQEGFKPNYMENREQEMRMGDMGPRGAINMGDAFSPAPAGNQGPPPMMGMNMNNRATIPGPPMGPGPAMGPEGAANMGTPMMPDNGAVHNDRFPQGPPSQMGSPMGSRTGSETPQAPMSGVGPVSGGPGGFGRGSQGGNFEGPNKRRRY
# Sequence of UniProt Q15008 (Q15008 whole entry, looked up): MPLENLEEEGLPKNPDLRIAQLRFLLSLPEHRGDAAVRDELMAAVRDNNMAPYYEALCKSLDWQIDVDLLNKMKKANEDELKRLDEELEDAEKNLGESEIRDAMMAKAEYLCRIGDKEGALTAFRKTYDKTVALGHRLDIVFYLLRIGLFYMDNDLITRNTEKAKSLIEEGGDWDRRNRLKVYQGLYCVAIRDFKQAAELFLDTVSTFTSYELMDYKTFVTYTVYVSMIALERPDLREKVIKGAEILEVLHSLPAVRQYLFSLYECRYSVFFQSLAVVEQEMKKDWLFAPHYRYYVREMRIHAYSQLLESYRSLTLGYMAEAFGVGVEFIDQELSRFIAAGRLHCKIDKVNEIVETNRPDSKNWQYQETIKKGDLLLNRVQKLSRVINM
# Sequence of UniProt P49643 (P49643 whole entry, looked up): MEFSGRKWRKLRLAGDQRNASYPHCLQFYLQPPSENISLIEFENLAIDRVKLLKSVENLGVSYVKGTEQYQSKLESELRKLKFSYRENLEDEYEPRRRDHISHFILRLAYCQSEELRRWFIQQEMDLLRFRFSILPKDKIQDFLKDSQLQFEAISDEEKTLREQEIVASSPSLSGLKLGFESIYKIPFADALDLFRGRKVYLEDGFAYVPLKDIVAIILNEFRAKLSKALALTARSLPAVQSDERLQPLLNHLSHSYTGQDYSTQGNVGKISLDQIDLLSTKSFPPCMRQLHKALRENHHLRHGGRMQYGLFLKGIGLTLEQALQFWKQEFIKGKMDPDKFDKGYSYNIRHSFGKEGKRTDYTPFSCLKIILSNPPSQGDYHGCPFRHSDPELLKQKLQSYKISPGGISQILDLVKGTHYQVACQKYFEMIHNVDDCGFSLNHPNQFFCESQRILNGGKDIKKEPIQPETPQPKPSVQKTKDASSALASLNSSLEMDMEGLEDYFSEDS
# Sequence of UniProt Q13362 (Q13362 whole entry, looked up): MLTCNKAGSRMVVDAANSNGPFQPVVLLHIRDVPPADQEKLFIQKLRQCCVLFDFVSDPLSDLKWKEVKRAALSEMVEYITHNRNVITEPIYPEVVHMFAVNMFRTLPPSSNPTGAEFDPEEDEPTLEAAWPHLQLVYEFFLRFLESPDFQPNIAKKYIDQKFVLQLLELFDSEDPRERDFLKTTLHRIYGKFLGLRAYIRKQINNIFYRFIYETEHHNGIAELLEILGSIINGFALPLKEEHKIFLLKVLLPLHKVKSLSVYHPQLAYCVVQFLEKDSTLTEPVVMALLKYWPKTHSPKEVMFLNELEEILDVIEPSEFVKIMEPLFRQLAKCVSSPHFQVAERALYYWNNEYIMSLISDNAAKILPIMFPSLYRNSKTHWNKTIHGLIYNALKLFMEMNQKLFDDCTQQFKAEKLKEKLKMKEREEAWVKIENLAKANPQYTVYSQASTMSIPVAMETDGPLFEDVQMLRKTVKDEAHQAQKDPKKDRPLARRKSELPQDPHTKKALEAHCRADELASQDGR
# Sequence of UniProt O95394 (O95394 whole entry, looked up): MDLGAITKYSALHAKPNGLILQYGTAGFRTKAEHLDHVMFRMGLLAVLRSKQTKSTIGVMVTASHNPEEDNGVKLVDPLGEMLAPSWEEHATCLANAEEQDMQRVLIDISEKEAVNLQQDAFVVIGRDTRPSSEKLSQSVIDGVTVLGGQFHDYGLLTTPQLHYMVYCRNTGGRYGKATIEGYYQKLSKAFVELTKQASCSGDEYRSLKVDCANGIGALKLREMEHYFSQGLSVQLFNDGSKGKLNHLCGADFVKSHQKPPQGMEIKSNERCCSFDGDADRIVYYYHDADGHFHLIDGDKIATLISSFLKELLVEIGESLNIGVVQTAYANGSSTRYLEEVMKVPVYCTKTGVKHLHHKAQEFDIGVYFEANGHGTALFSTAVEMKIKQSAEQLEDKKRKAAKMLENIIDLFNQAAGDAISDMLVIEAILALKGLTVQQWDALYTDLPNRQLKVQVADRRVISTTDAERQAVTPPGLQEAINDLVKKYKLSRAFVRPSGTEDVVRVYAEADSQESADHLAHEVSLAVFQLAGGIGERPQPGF
# Sequence of UniProt P53350 (P53350 whole entry, looked up): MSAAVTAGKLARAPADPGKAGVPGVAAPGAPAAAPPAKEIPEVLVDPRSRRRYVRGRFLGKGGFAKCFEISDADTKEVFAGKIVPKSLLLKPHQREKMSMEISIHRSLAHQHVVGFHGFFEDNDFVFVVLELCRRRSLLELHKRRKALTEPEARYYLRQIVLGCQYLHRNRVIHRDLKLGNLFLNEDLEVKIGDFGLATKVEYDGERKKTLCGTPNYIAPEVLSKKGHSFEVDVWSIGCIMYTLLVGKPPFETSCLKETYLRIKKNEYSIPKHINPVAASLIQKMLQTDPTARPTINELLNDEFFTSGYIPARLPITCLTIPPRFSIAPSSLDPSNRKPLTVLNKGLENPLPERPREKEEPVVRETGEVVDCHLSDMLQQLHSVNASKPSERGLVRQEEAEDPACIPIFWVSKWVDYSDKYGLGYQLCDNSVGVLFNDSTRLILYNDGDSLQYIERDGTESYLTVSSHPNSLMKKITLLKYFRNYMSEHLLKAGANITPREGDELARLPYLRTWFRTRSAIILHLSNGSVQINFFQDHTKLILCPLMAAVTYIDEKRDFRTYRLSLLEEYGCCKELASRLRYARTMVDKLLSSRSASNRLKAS
# Sequence of UniProt P06454 (P06454 whole entry, looked up): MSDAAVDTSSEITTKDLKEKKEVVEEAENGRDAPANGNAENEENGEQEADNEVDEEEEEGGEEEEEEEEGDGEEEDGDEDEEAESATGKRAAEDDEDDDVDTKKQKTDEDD
# Sequence of UniProt P35227 (P35227 whole entry, looked up): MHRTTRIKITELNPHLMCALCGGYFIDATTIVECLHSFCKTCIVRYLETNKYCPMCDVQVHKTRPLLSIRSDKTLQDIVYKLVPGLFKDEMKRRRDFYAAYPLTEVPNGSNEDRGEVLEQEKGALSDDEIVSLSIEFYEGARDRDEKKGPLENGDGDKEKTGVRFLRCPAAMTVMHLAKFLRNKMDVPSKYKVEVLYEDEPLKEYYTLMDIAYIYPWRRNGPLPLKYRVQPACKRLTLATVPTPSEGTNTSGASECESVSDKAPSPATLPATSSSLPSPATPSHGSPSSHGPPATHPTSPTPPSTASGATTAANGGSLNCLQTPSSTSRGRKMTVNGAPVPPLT
# Sequence of UniProt Q7Z3K3 (Q7Z3K3 whole entry, looked up): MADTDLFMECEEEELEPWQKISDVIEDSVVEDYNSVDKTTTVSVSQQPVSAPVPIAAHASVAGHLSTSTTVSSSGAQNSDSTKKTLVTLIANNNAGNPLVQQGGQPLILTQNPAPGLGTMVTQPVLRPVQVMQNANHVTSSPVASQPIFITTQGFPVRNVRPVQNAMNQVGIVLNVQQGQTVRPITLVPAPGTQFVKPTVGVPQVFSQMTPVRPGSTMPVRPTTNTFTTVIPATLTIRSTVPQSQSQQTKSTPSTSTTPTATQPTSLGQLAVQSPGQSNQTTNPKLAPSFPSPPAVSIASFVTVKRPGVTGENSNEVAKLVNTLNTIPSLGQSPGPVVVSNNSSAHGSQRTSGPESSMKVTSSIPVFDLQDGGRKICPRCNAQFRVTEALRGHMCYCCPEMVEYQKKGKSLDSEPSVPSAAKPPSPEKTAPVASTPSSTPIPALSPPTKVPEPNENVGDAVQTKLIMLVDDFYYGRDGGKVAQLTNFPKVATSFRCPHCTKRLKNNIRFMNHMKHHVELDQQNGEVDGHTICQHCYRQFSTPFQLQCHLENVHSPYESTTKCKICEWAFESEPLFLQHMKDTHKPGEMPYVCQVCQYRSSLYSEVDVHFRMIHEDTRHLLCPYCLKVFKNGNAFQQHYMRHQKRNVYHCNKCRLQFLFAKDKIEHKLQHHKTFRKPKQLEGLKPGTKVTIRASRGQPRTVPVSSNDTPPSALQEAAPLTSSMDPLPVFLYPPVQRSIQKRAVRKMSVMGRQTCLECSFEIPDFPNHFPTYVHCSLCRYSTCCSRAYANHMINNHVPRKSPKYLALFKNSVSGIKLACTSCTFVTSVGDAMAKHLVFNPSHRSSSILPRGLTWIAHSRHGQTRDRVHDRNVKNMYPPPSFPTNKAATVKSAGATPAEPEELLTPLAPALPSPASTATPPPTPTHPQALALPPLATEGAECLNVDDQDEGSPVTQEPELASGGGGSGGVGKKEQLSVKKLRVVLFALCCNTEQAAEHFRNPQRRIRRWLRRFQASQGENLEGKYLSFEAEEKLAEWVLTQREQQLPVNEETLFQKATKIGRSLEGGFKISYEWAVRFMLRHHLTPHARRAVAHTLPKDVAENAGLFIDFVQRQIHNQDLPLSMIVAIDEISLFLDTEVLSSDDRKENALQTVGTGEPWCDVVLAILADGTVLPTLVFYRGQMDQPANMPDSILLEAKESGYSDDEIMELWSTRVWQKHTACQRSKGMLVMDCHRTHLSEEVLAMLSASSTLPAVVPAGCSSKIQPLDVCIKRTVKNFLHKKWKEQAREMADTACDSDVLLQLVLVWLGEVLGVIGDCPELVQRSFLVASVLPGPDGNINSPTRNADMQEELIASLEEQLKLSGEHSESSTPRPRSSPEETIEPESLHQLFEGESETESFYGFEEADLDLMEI
Target,log2 fold change [1],log2 fold change (crizotinib),log2 fold change [2],log2 fold change [3],log2 fold change (duvelisib),log2 fold change (gandotinib),log2 fold change (tozasertib),log2 fold change [4],log2 fold change (doramapimod),log2 fold change (ispinesib)
PTMA (UniProt P06454),-0.041,-0.302,-0.155,-0.034,0.006,0.059,0.154,-0.042,0.072,0.199
PPIL4 (UniProt Q8WUA2),-0.022,-0.013,0.027,-0.01,0.025,0,-0.026,0.021,0.019,-0.017
PLK1 (UniProt P53350),-0.113,-0.105,-0.194,0.031,0.012,0.095,0.037,-0.1,0.032,0.01
POLR2M (UniProt P0CAP2),0.028,0.074,0.097,0.044,0.164,0.141,-0.052,0.012,0.013,-0.055
PDLIM7 (UniProt Q9NR12),-0.01,-0.075,-0.002,-0.05,0.019,0.026,-0.002,0.004,0.012,-0.075
PRPF31 (UniProt Q8WWY3),0.041,0.013,0.181,0.137,0.133,-0.044,0.08,0.159,0.069,-0.029
PTTG1 (UniProt O95997),-0.093,-0.012,-0.085,-0.044,0.068,-0.108,-0.015,0.021,0.076,-0.034
PRKAR2A (UniProt P13861),0.046,-0.038,0.089,-0.159,0.069,-0.02,0.04,0.023,0.03,-0.056
POM121 (UniProt Q96HA1),0.024,-0.139,-0.016,0.084,-0.022,-0.043,0.014,0.008,0.134,-0.307 (active)
PYGB (UniProt P11216),-0.305 (active),-0.057,0.015,0.107,0.026,-0.045,-0.04,-0.002,-0.005,0.013
PKM (UniProt P14618),0.003,0.021,0.013,-0.044,0.007,-0.013,-0.026,-0.029,-0.019,0.02
PRKAR2B (UniProt P31323),-0.026,-0.108,-0.067,-0.136,0.007,-0.271,0.026,0.112,0.073,-0.001
POLR3D (UniProt P05423),0.088,-0.035,-0.064,0.112,0.011,-0.056,-0.063,-0.085,0.022,-0.05
PRKAG1 isoform 3 (UniProt P54619),-0.01,-0.114,0.006,-0.023,0.035,-0.249,-0.032,0.004,-0.003,-0.018
PECAM1 (UniProt P16284),0.086,0.145,0.157,0.034,0.08,-0.001,-0.105,-0.03,-0.025,0.099
PSPC1 (UniProt Q8WXF1),-0.068,0.076,-0.044,0.088,-0.03,-0.09,0.01,0.04,-0.028,-0.217
PSMD6 (UniProt Q15008),0.033,-0.046,-0.08,0.052,-0.071,-0.02,0.047,0.03,0.057,0.056
PPP2R5C isoform 5 (UniProt Q13362),-0.054,-0.071,0.023,-0.05,0.009,-0.024,-0.019,0.069,-0.043,0.007
PPT2 isoform 3 (UniProt Q9UMR5),0.074,-0.182,-0.021,-0.148,0.057,0.001,-0.04,-0.069,0.006,-0.041
PRIM2 (UniProt P49643),0.078,-0.063,0.154,0.066,-0.038,0.07,0.059,0.145,-0.06,-0.061
POLR2B (UniProt P30876),0.041,0.032,0.023,0.18,0.025,0.26 (active),-0.014,0.03,-0.014,-0.048
PTDSS1 (UniProt P48651),-0.029,-0.141,-0.05,0.209,-0.225,-0.039,-0.048,0.105,0.151,-0.326
PIP4P1 isoform 2 (UniProt Q86T03),0.021,-0.395 (active),-0.123,0.086,-0.085,0.107,0.021,-0.048,-0.025,-0.353 (active)
PCGF2 (UniProt P35227),0.041,0.01,0.075,0.087,0.124,0.121,0.015,0.15,-0.089,0.021
PIP4K2A (UniProt P48426),0.411 (active),-0.032,0.027,0.013,-0.126,-0.084,-0.007,0.042,0.026,-0.052
POLR2G (UniProt P62487),0.006,0.257,0.111,0.125,0.087,0.191,-0.051,-0.026,-0.016,0.035
PLIN2 (UniProt Q99541),-0.103,-0.841 (active),0.054,0.03,0.098,-0.31,-0.086,0.031,-0.092,-2.6 (active)
POGZ (UniProt Q7Z3K3),0.044,-0.019,0.242,0.01,-0.115,0.143,0.153,0.142,0.053,-0.221
PGM3 isoform 4 (UniProt O95394),0.025,-0.098,0.04,-0.024,0.043,-0.034,-0.019,0.108,0.016,-0.09
PUM1 isoform 3 (UniProt Q14671),0.007,-0.02,-0.007,0.071,0.008,-0.055,0.007,0.007,-0.03,0.01
